# Data as given in PubChem BioAssay.
# The source made the active and inactive calls.
# Columns and labels:
# [1] = test system: Plasmodium falciparum Sir2 (PF13_0152, Sir2A); assay: Plasmodium falciparum Sir2A binding compounds – biochemical, small-molecule microarray, 635 nm fluorescence, primary screen (AID 1098); settings: fluorescence 635 nm, higher = more signal;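 also: score merges spot fluorescence intensity with its signal-to-noise ratio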
# [2] = probe aDKK1 binding to arrayed compounds – biochemical, biotinylated probe, 635/667 nm fluorescence, primary screen (AID 1099); settings: small-molecule microarray, higher = more signal;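 also: score merges 667nm spot fluorescence with signal to noise across triplicate slides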
# [3] = probe aCHRDL2 binding to arrayed compounds – biochemical, biotinylated probe, 635/667 nm fluorescence, primary screen (AID 1100); settings: small-molecule microarray, higher = more signal
# [4] = change in splice reporter luminescence, either direction, cell-based, HEK293, spliceosome inhibition project, primary screen (AID 1101); settings: HEK293 splicing luciferase reporter, 24 h, higher = more signal, called active from +8 up or from −8 down;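 also: HEK293 cells carrying a splicing-competent luciferase reporter gene; test concentration not given here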
# [5] = biological target: Fibroblast growth factor 10 (Homo sapiens) (UniProt O15520); assay: compounds binding fibroblast growth factor 10 – biochemical, small-molecule microarray, 635 nm fluorescence, primary screen (AID 1102); settings: FGF10 binding, fluorescence 635 nm, higher = more signal
# Fibroblast growth factor 10 (Homo sapiens), sequence (O15520 whole entry, looked up): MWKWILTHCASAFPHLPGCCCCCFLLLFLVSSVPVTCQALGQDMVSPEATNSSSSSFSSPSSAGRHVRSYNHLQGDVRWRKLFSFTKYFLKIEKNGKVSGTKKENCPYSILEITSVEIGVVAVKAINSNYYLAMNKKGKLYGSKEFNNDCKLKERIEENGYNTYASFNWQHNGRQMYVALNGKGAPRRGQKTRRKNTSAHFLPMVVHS
# [6] = test system: glycogen synthase kinase-3 (GSK3A per assay name; protocol says GSK3B); assay: compounds binding glycogen synthase kinase-3 – biochemical, small-molecule microarray, 635 nm fluorescence, GSK3A, primary screen (AID 1103); settings: fluorescence 635 nm, higher = more signal; also: the record names both GSK3A and GSK3B
# [7] = biological target: Epidermal growth factor receptor (Homo sapiens) (UniProt P00533); assay: compounds binding epidermal growth factor receptor – biochemical, small-molecule microarray, 635 nm fluorescence, primary screen (AID 1104); settings: EGFR binding, higher = more signal;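 also: score merges 667 nm emission intensity with spot signal to noise over triplicate slides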
# Epidermal growth factor receptor (Homo sapiens), sequence (P00533 whole entry, looked up): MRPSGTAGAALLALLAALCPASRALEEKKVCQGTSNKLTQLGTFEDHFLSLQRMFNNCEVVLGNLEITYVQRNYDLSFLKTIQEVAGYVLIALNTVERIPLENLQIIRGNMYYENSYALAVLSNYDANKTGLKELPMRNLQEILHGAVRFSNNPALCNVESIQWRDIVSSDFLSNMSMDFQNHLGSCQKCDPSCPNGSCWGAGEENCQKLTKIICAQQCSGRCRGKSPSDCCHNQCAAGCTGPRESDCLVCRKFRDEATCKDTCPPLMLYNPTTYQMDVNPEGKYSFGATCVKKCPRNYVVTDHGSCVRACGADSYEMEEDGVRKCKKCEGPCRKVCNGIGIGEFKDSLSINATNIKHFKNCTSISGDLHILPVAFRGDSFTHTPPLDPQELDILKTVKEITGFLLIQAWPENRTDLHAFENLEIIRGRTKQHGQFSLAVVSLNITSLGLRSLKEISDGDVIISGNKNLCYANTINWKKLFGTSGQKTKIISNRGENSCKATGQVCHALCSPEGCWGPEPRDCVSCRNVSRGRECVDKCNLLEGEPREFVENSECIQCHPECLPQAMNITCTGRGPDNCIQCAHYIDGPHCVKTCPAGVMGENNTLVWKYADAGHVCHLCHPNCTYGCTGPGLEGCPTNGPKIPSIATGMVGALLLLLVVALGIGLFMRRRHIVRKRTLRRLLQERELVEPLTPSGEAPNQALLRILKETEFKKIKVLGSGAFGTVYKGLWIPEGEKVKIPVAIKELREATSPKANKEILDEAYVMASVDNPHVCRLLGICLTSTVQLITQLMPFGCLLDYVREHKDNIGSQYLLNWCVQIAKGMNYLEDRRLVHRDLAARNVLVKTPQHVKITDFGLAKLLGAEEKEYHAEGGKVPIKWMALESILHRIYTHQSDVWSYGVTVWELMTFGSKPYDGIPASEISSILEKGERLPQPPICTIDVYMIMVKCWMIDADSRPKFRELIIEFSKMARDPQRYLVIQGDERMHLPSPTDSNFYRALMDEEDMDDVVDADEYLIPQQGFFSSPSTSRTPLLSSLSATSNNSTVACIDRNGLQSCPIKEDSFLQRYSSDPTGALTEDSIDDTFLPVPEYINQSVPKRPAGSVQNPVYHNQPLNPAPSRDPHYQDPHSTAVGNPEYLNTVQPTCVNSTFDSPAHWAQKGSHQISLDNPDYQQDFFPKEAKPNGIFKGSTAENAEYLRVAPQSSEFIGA
# [8] = biological target: Follistatin-related protein 3 (Homo sapiens) (UniProt O95633); assay: compounds binding follistatin-related protein 3 – biochemical, small-molecule microarray, 635 nm fluorescence, primary screen (AID 1105); settings: FSTL3 binding, higher = more signal;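 also: score merges emission near 667 nm and signal to noise per printed spot across three slides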
# Follistatin-related protein 3 (Homo sapiens), sequence (O95633 whole entry, looked up): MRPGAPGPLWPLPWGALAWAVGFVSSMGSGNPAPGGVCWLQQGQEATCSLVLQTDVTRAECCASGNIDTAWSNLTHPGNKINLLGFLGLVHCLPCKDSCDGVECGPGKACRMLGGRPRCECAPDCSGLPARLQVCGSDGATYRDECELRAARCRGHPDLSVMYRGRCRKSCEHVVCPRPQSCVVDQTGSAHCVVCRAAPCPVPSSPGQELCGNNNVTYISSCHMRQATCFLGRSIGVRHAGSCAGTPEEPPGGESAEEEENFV
# [9] = biological target: Dickkopf-related protein 1 (Homo sapiens) (UniProt O94907); assay: small molecules binding DKK1 protein – biochemical, small-molecule microarray, 635 nm fluorescence scan, primary screen (AID 1106); settings: higher = more signal;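 also: score merges emission near 667 nm with signal to noise over three replicate slides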
# Dickkopf-related protein 1 (Homo sapiens), sequence (O94907 whole entry, looked up): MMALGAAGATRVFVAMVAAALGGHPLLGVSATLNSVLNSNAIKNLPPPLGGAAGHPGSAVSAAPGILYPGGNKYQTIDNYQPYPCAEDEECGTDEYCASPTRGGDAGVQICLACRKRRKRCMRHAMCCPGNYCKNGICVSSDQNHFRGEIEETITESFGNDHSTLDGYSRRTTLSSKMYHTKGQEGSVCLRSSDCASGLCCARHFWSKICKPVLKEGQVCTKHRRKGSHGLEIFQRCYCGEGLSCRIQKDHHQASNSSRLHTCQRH
# [10] = test system: Inhibin beta A chain (activin A); assay: small molecules binding activin A – biochemical, small-molecule microarray, 635 nm fluorescence scan, primary screen (AID 1107); settings: INHBA, higher = more signal;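 also: mouse activin A protein probed at 4.33 µg/mL on printed slides; score merges bound-protein fluorescence near 667 nm with spot signal-to-noise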
# [11] = test system: Human papillomavirus type 1a protein E7 (residues 44-93); assay: small molecules binding HPV E7 44-93 – biochemical, small-molecule microarray, residues 44-93, 635 nm fluorescence, primary screen (AID 1108); settings: fluorescence 635 nm, higher = more signal;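 also: E7 fragment applied at 1 µg/mL in TBST for 1 h at 4 C; score combines spot fluorescence with its signal to noise ratio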
# [12] = hepatitis C replication reporter changes, two-sided – Huh7 cells, luciferase reporter, HCV replication inhibitor project, primary screen (AID 1109); settings: Huh7 HCV replicon luciferase reporter, 48 h; higher = more signal;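 also: huh7 hepatoma cells harbouring a luciferase neomycin HCV replicon reporter; luciferase luminescence as measure of HCV replicon replication; test concentration not given here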
# [13] = biological target: Left-right determination factor 2 (Homo sapiens) (UniProt O00292); assay: small molecules binding LEFTY2 protein – biochemical, small-molecule microarray, 635 nm fluorescence scan, primary screen (AID 1110); settings: higher = more signal
# Left-right determination factor 2 (Homo sapiens), sequence (O00292 whole entry, looked up): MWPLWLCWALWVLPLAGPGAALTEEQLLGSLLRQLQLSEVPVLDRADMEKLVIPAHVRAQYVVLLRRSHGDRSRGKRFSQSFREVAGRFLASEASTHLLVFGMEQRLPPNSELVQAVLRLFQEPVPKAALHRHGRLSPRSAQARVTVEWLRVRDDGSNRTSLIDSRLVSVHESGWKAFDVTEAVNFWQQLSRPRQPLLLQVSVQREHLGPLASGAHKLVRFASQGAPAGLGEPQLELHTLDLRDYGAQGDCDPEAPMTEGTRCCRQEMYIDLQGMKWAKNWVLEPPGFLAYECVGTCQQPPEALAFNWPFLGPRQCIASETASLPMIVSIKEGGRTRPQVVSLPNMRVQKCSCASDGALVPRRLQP
# [14] = biological target: Calmodulin-1 (Homo sapiens) (UniProt P0DP23); assay: small molecules binding calmodulin-1 with EGTA – biochemical, small-molecule microarray, Cy5-labelled CALM1, profiling panel (AID 1111); settings: Cy5-CALM1 binding fluorescence, higher = more signal;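 also: labelled calmodulin applied in Tris saline Tween buffer holding calcium plus EGTA and DTT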
# [15] = biological target: Calmodulin-1 (Homo sapiens) (UniProt P0DP23); assay: small molecules binding Ca-loaded calmodulin-1 – biochemical, small-molecule microarray, Cy5-labelled CALM1, plus calcium, artefact control for SMM control-protein annotation, profiling panel (AID 1112); settings: Cy5-CALM1 binding fluorescence, higher = more signal;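 also: score merges spot fluorescence with signal to noise from triplicate slides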
# [16] = probe aWnt5a binding to arrayed compounds – biochemical, biotinylated probe, 635/667 nm fluorescence, primary screen (AID 1113); settings: small-molecule microarray, higher = more signal;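 also: score merges 667 nm fluorescence intensity with signal-to-noise per printed feature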
# [17] = probe aShh binding to arrayed compounds – biochemical, biotinylated probe, 635/667 nm fluorescence, primary screen (AID 1114); settings: small-molecule microarray, higher = more signal;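 also: probe is biotin-labelled aShh protein from a stem cell growth factor screen; measures binding of labelled protein to compounds printed on the slide; score merges feature fluorescence at 667 nm with signal-to-noise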
# [18] = probe aNog binding to arrayed compounds – biochemical, biotinylated probe, 635/667 nm fluorescence, primary screen (AID 1115); settings: small-molecule microarray, higher = more signal;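 also: probe is biotinylated aNog protein used at 0.15 µg/mL for 1 h at 4 C; z-score combines 667 nm fluorescence of each spot with its signal to noise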
# [19] = biological target: Torsin-1A-interacting protein 1 (Homo sapiens) (UniProt Q5JTV8); assay: compound microarray binding of lysate hLAP1 – cell lysate, small-molecule microarray, COS7 lysate, 635/667 nm fluorescence, primary screen (AID 1116); settings: 635 nm fluorescence, higher = more signal
# Torsin-1A-interacting protein 1 (Homo sapiens), sequence (Q5JTV8 whole entry, looked up): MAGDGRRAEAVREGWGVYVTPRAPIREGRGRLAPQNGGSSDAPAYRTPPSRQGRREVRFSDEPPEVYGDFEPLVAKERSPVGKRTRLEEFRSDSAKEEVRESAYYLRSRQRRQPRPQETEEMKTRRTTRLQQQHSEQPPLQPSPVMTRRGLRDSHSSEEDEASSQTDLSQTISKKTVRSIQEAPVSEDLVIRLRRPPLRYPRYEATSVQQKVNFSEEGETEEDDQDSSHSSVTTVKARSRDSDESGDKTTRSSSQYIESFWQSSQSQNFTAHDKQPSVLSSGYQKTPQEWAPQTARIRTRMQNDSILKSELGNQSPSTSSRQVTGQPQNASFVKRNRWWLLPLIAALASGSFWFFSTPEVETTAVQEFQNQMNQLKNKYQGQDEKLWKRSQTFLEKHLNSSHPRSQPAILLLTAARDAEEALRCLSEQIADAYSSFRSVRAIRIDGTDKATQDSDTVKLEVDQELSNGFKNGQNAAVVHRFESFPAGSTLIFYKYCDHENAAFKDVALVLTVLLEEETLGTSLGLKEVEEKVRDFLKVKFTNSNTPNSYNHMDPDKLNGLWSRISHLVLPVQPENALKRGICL
# [20] = biological target: Alpha-bungarotoxin (Bungarus multicinctus) (UniProt P60615); assay: compounds binding labelled alpha-BTX control protein – biochemical, small-molecule microarray, Alexa647 label, 635/667 nm fluorescence, artefact control for SMM control protein annotation, profiling panel (AID 1117); settings: alpha-BTX-A647 binding fluorescence, higher = more signal
# Alpha-bungarotoxin (Bungarus multicinctus), sequence (P60615 whole entry, looked up): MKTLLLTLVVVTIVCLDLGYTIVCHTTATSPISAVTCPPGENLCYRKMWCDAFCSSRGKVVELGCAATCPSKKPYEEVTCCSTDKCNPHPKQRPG
Compound,composite z-score [1],composite z-score [2],composite z-score [3],z-score [4],composite z-score [5],composite z-score [6],composite z-score [7],composite z-score [8],composite z-score [9],composite z-score [10],composite z-score [11],z-score [12],composite z-score [13],composite z-score [14],composite z-score [15],composite z-score [16],composite z-score [17],composite z-score [18],composite z-score [19],composite z-score [20]
O=C1C[C@]2(c3ccc([N+](=O)[O-])cc3)C(=O)N(Cc3ccccc3)c3cc(CO)ccc3[C@H]2N1CC12CC3CC(CC(C3)C1)C2,-1.44,1.03,0.259,1.39 (inactive),-0.36,-0.855,-0.478,-0.791,-0.852,-0.544,-0.864,-0.411,-1.11,-0.393,-0.11,-0.281,-0.408,-0.103,-0.0647,-0.814
C=CCC(OC(C)=O)[C@@H]1[C@@H](N(Cc2cc3ccccc3o2)C(=O)Cc2ccc(F)cc2)c2cc(OCCCO)ccc2N1C(=O)c1ccc2ccccc2n1 (stereo not given in full),-0.278,-0.106,0.394,-0.509 (inactive),-0.0436,-0.497,0.112,-0.255,0.0645,1.2,-0.221,0.476,-0.139,-0.408,-0.12,0.0179,-0.426,0.14,-0.103,0.222
C=CC[C@]1(C(=O)N(C)C)N=C(c2ccc(OCCCO)cc2)O[C@H]1c1ccccc1N=[N+]=[N-],0.265,0.776,1.14,-0.288 (inactive),0.762,0.346,-0.257,0.859,-0.367,0.889,1.4,-0.277,-0.406,2.27,0.116,0.0559,0.158,-0.0009,0.959,2.03
Cc1ccc(C(C)CC(O)C2C=CC3C(=O)N(c4ccccc4)C(=O)C3N2Nc2ccc(C(C)C)cc2)o1 (stereo not given),0.938,1.14,1.37,1.46 (inactive),0.545,0.777,0.17,0.679,-0.252,1.13,1.33,1.02,-0.0337,2.35,1.01,0.14,-0.043,0.0485,0.801,1.64
CCC[C@@H]1C[C@@]1(CCC)[C@@H](NP(=O)(c1ccccc1)c1ccccc1)c1ccc(Cl)cc1,0.219,0.0536,0.292,-2.26 (inactive),-0.489,-0.965,-0.537,-0.366,0.102,1.18,-0.213,-1.62,-0.427,-0.915,-1.31,-0.127,1.44,-0.532,-0.357,-0.846
CC(C)(C)OC(=O)CC[C@]1(C(=O)O)N=C(c2ccc(OCCCO)cc2)O[C@H]1c1ccccc1,1.14,0.191,0.542,-1.32 (inactive),-0.272,-0.406,-0.329,-0.121,-0.517,0.734,0.138,-0.733,-0.369,0.76,1.05,-0.096,-0.0769,-0.172,0.0522,0.574
COC(=O)[C@@]1(Cc2ccc(OC)cc2)[C@H]2c3cc(C(=O)N(C)C)n(Cc4nc5ccccc5[nH]4)c3C[C@H]2CN1C(=O)c1ccccc1,0.432,0.956,0.958,-1.21 (inactive),1.09,1.23,0.0916,1.35,-0.463,0.777,1.48,-1.81,-0.314,2.08,1.06,0.343,0.361,1.81,0.564,1.26
CN(C)CCCNC(=O)[C@@]1(C)c2ccccc2C(=O)N(Cc2cc(C(F)(F)F)cc(C(F)(F)F)c2)[C@H]1c1ccc(CO)cc1,1.01,0.202,0.0634,-1.24 (inactive),-0.753,-0.477,-1.9,-1.14,-0.992,-1.34,-0.488,-1.85,-1.31,0.139,0.0751,-0.118,-0.134,-0.484,-0.54,-0.779
[N-]=[N+]=NCc1ccccc1C[C@]1(C(=O)NCC(O)CO)N=C(c2ccc(OCCCO)cc2)O[C@H]1c1ccccc1CN=[N+]=[N-] (stereo not given in full),0.425,0.384,0.953,-0.47 (inactive),1.08,1.15,-0.154,-0.392,-0.749,0.387,1.47,-2.88,-0.353,1.42,0.786,0.115,0.541,0.721,2.41,1.21
C=C(/C(=C/C[C@@H](OC(=O)c1ccncc1)c1ccc(OCCO)cc1)c1cc(C(=O)OC)ccc1OC)C(C)C,0.596,-0.354,-0.338,-0.432 (inactive),0.426,0.284,0.325,0.609,-0.0107,0.309,1.38,-1.88,-0.0398,0.356,-0.252,-0.0721,-0.138,-0.45,0.637,0.249
CN1C(=O)[C@@]2(CCS(=O)(=O)c3ccccc3)N=C(c3ccc(OCCCO)cc3)O[C@H]2c2ccccc21,1.12,0.0859,0.861,-1.06 (inactive),0.939,1.32,0.364,1.05,0.172,0.615,1.48,-1.55,-0.0486,2.46,-0.865,-0.176,-0.367,-0.321,1.72,1.32
